Structures are written as SMILES. Where “and” joins values, the source holds several entries; their conditions need not be identical. Identical values can stand only once. Some structures have more than one record in an assay (separate samples or runs), and their calls can disagree. Calls of active or inactive are those of the source. Rule for the calls: active = hit-call score of the fitted dose curve at least 0.9, where 1 is the maximum; inactive = score below 0.9.

In PubChem BioAssay (EPA / NIEHS) one finds outcome and AC50 data, which are given here for 39 molecules.

Read-out in this experiment: ABC Transporter (ABCB1), ABCB1 (gene 5243)
The experiment is described as follows: LTEA_HepaRG_ABCB1: Life Technologies and Expression Analysis (LTEA) Assay for ABC Transporter (ABCB1) using HepaRG (AID 2283460). As to conditions: mRNA level, 48 h; actives raise or lower the signal. Here is the method:
LTEA_HepaRG is a cell based, multiplexed-readout assay that uses HepaRG, a human liver cell line, with measurements taken at 48 hours after chemical dosing on a 96-well plate.LTEA_HepaRG_ABCB1 is one of 102 assay component(s) measured in the LTEA HepaRG cell culture assay. It is a marker of Steatosis/NR mediated transport.Data from the assay component LTEA_HepaRG_ABCB1 was analyzed into 1 endpoint. This assay endpoint, LTEA_HepaRG_ABCB1, was analyzed with bidirectional fitting relative to DMSO as the negative control and baseline of activity. Using a type of inducible reporter, measures of mRNA induction for gain or loss-of-signal activity can be used to understand regulation of transcription factor activity. To generalize the intended target to other relatable targets, this assay endpoint is annotated to the transporter intended target family, where the subfamily is ABC transporter.
A total of 1060 chemcials from the ToxCast library were tested in eight-point concentration-response experiments. Cell culture and cytotoxicity assays were conducted at Thermo Fisher Scientific's Custom Services facility (Madison, WI). A single lot of human HepaRG cells (Thermo Fisher Scientific, Frederick, MD) was used for the cell culture experiments. 96-well format collagen type I coated plates of human HepaRG cells were prepared using established methods. Briefly, cryopreserved HepaRG cells were thawed, plated at a density of approximately 100,000 cells/well in HepaRG Thaw, Plate, and General Purpose media (HPRG770, Thermo Fisher Scientific), and incubated for 48 hours. 0.5% DMSO was selected as vehicle control to balance the requisite need of DMSO in HepaRG cultures to maintain differentiation (for example, baseline metabolism, proportions of hepatocytes vs. cholangiocytes), while enabling further hepatic receptor pathway activation (for example, PXR and CAR) in response to chemical exposure. 48 hours after plating, the culture medium was replaced with HepaRG Serum-Free Incudtion Media. Cells were exposed to each test chemical in duplicate and maintained in CO2 incubators for another 48 hours. Chemical plates were thawed to room temperature and 200x concentrations of treatment groups were prepared. 8-point conentration-reponse curves were made with the highest exposure at 100 uM, followed by half-log dilutions, all in 0.5% DMSO. Each test plate contained variouse controls, induction positive controls (1mM phenobarbital), cytotoxicity positive controls ([…] aflatoxin B1), vehicle controls (0.5% DMSO), and total lysis controls (0.5% DMSO). Cell morphology images were taken using an Essen IncuCyte FLR automated microscope, with six 96-well plates imaged in about 24 minutes. Images were captured and exported and JPEG files. Spent culture media was transfered to black-well plates for the LDH assay, and remaining media was sorted at -80 C for later use. Cells were treated with RLT buffer and frozen until shipped for gene expression analysis. Total RNA was isolated from the cell suspension in 75 uL of Buffer RLT (Qiagen, Germantown, MD 20874) by Quintiles/Expression Analysis (Durham, NC) using a custom isolation procedure. Total RNA from each plate well was transferred to a preamplification plate. Fluidigm's 96.96 Dynamic ArrayTM (Fluidigm, Amsterdam, the Netherlands) technology was used for gene expression analyses by quantitative reverse transcription polymerase chain reaction (qRT-PCR, performed by Quintiles/Expression Analysis, Durham, NC)89. Standard TaqManTM Assays (Applied Biosystems/ThermoFisher Scientific, Foster City, CA) were used to assess the expression of 93 genes selected based on their selectivity and sensitivity to important hepatic receptors known to be modulated by environmental chemicals; importance in human hepatocyte functionality; and hepatotoxicity. […]
Regarding `CC1=C(C(=O)Nc2ccccc2)SCCO1`, the result was inactive. Same read-out and setting: as for `CCCCC(CC)COC(=O)c1ccccc1C(=O)OCC(CC)CCCC` (stereo not given), the entry is “inactive”.

With `Cc1ccc(-c2c(Cl)nc(C#N)n2S(=O)(=O)N(C)C)cc1`, the outcome was inactive.

In the case of `COC(=O)c1ccccc1C(=O)OC`, the molecule was called inactive. A word on the AC50: it is the midpoint of the concentration-response curve, whichever way the signal moves. Take `COc1cnc(OC)n2nc(NS(=O)(=O)c3c(OCC(F)F)cccc3C(F)(F)F)nc12`: the half-maximal activity concentration (AC50) was 23.3 µM (active). The same measure, in the same setting: as for `CCCN(CCC)c1c([N+](=O)[O-])cc(S(N)(=O)=O)cc1[N+](=O)[O-]`, the figure is 89.8 µM (active) and 84.8 µM (active) and 82.3 µM (active). Consider `Cc1c(F)c(F)c(COC(=O)C2C(/C=C(\Cl)C(F)(F)F)C2(C)C)c(F)c1F` (stereo not given), for which the outcome was inactive.

For the molecule `CC(C)Oc1cc(-n2nc(C(C)(C)C)oc2=O)c(Cl)cc1Cl`, the AC50 was 1.25 µM (active). The same measure, in the same setting: as for `CCOC(=O)C(Cl)Cc1cc(-n2nc(C)n(C(F)F)c2=O)c(F)cc1Cl` (stereo not given), the figure is 50 µM (active).

Turning to `C=CC1(C)OC(=O)N(c2cc(Cl)cc(Cl)c2)C1=O` (stereo not given), the half-maximal activity concentration (AC50) is 9.71 µM (active).

For `COC(=O)C=C(C)OP(=O)(OC)OC`, the result was inactive.

For the molecule `COP(=S)(OC)Oc1nc(Cl)c(Cl)cc1Cl`, the result was inactive. On the same count and under the same terms, as for `CCCCNC(=O)n1c(NC(=O)OC)nc2ccccc21`, the entry is “inactive”; as for `CCCCNC(=O)OCC#CI`, “inactive”. In the case of `CO/C=C(/C(=O)OC)c1ccccc1Oc1cc(Oc2ccccc2C#N)ncn1`, the AC50 was 23.5 µM (active) and the molecule was called inactive. Turning to `CCc1nn(C)c(C(=O)NCc2ccc(C(C)(C)C)cc2)c1Cl`, the molecule was classed as inactive. The same measure, in the same setting: as for `CCNc1nc(Cl)nc(NCC)n1`, the entry is “inactive”; as for `N#CC(CCc1ccc(Cl)cc1)(Cn1cncn1)c1ccccc1` (stereo not given), “inactive”.

In the case of `CCOc1cc(Oc2ccc(C(F)(F)F)cc2Cl)ccc1[N+](=O)[O-]`, the outcome was inactive.

As to `CN(C)C(=S)SSC(=S)N(C)C`, the call was inactive. As to `O=C(Nc1ccccc1)Nc1ccnc(Cl)c1`, the concentration at half-maximal activity (AC50) was 84.3 µM (active). On the same count and under the same terms, under `CCNc1nc(Cl)nc(NC(C)C)n1` stands 21.2 µM (active).

In the case of `N#Cc1cc(Br)c(O)c(Br)c1`, the AC50 is 12.1 µM (active). As to `Fc1ccc(Oc2ccnc3cc(Cl)cc(Cl)c23)cc1`, the outcome was inactive. On the same count and under the same terms, as for `Cc1cc(Cl)ccc1OCC(=O)O`, the entry is “inactive”. `OC(c1ccc(Cl)cc1)(c1cncnc1)c1ccccc1Cl` (stereo not given): the AC50 was 28.5 µM (active).

Take `COC(=O)C(C)Oc1ccc(Oc2ccc(Cl)cc2Cl)cc1` (stereo not given): the molecule was classed as inactive. For the molecule `N#Cc1nn(-c2c(Cl)cc(C(F)(F)F)cc2Cl)c(N)c1S(=O)C(F)(F)F` (stereo not given), the AC50 was 11.4 µM (active). For `CCON=C(CC)C1=C(O)CC(c2c(C)cc(C)cc2C)CC1=O` (stereo not given), the concentration at half-maximal activity (AC50) was 50 µM (active). For the molecule `CNC(=O)ON=CC(C)(C)SC`, the molecule was classed as inactive. Same read-out and setting: as for `CCOP(=S)(OCC)SCn1c(=O)oc2cc(Cl)ccc21`, the entry is “inactive”; as for `COc1ccc(C(c2ccc(OC)cc2)C(Cl)(Cl)Cl)cc1`, “inactive”. As to `C=CCC1=C(C)[C@@H](OC(=O)[C@@H]2[C@@H](C=C(C)C)C2(C)C)CC1=O`, the AC50 is 0.086 µM (active). Still for that read-out and setting: as for `COC(=O)N(OC)c1ccccc1COc1ccn(-c2ccc(Cl)cc2)n1`, the figure is 11.6 µM (active).

For `CC(Oc1ccc(Cl)cc1Cl)C(=O)O` (stereo not given), the result was inactive. Take `O=C(O)c1nc(Cl)ccc1Cl`: the call was inactive. Same read-out and setting: under `CNC(=S)S` stands “inactive”. With `COc1nc(NC(C)C)nc(NC(C)C)n1`, the AC50 is 9.31 µM (active). `CON(C)C(=O)Nc1ccc(Cl)c(Cl)c1`: the molecule was classed as inactive.
